The text below walks through data of PubChem BioAssay (NCI).

This is part of a sample that, as a whole, favours compounds with a hit. Of some 83,000 tested, about 20% had one in any assay.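 In brief: 96-well plates, 48 h treatment, single concentration, percent growth endpoint.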 Values without a mark were called inactive. Activity calls are given as the source filed them. The calls were made as follows: active = growth percent below 10; inactive = the rest.

The subject of one assay is T-47D breast. The assay is described as follows: NCI-60 one-dose screen, 48 h (100 = growth as untreated, 0 = no growth, -100 = all killed). The conditions noted are these: 10 µM unless noted.
In the case of `N#CC(I)CS(=O)(=O)c1ccccc1` (stereo not drawn), the growth is 44.6%.
With `CC(C)(C)c1ccc(CCO)cc1`, the growth is 106%.
On the same count and under the same terms, the value for `CCCOS(=O)(=O)c1ccccc1` was 109%; that for `CCC(C)(O)Cc1ccc(Cl)cc1` (stereo not drawn) was 94.9%; that for `CN(C)c1ccc(C(C#N)(c2ccccc2)c2ccc(N(C)C)cc2)cc1` was 41.8%.
Consider `O=[N+]([O-])CC(O)c1ccccc1` (stereo not drawn), for which the growth was 100%.
In the case of `CCOC(=O)C1=NN(c2ccccc2)C(=O)/C1=C\N1C(=O)/C(=C/c2cccc(O)c2)SC1=S`, the growth is 93%.
On the same count and under the same terms, the value for `O=C(CCl)N1c2ccccc2Sc2c1ccc1ccccc21` was 84.3%; that for `CCc1oc2ccccc2c1C(=O)c1cc(Br)c(O)c(Br)c1` was 62.1%.
As for `Cc1cc(C)c([I+]c2c(C)cc(C)cc2C)c(C)c1`, the growth is 0.613% (active).
For the compound `CC1(C)N=c2cc3c(cc2N1c1ccc(Cl)cc1)=Nc1ccccc1N3c1ccc(Cl)cc1`, the growth is 25.1%.
Turning to `O=C(Nc1ccc(Cl)c(Cl)c1)Nc1ccccc1O`, the growth was 50.7%.
Consider `O=C1/C(=C/c2ccccc2)CCC/C1=C\c1ccccc1`, for which the growth is 82%.
With `CN=C(N)N/N=C(\C)c1ccc2c(c1)Cc1ccccc1-2`, the growth is -65.4% (active).
Same read-out and setting: the value for `CCCCCCCCc1cc(Cl)c(O)c(Cl)c1` was 101%; that for `CC1(O)CCCCCC1` was 97%; that for `CCN1/C(=C/C(C)=C/c2sc3ccc4ccccc4c3[n+]2CC)Sc2ccc3ccccc3c21` was -69.8% (active).
Same read-out and setting: the value for `CC(O)C(O)C(O)C(O)C(O)C(=O)NNc1ccccc1` (stereo not drawn) was 76.4%.
Take `Cc1nn(CCO)c(C)c1N=[N+]([O-])c1c(C)nn(CCO)c1C`: the growth is -3.43% (active).
For `CCCCN(CCCC)CCCCCCCCCCO`, the growth is 94.6%.
For the compound `C/C(=N\NC(=S)N1CC2CCC(CC2)C1)c1ccccn1`, the growth is 17.4%.

Another assay relates to BT-549 breast. The assay is described as above. The conditions noted are these: 10 µM unless noted.
Consider `c1csc(-c2[nH]nc3c2CCc2ccccc2-3)c1`, for which the growth is 98.5%.
On the same count and under the same terms, with `C1=C(c2ccccc2)c2ccccc2C1` the figure was 99.1%; with `O=[N+]([O-])c1ccc(C(Br)c2ccc([N+](=O)[O-])cc2)cc1`, 77.3%.
On the same count and under the same terms, with `COc1cccc2c1C(=O)c1c(O)c3c(c(O)c1C2=O)C[C@@](O)(C(=O)CO)C[C@@H]3OC1CC(OC(C)=O)C(OC(C)=O)C(C)O1` (stereo partly drawn) the figure was -39.7% (active).
Still for that read-out and setting: the value for `OC(Cc1cc(CC(O)(C(F)(F)F)C(F)(F)F)nc(CC(O)(C(F)(F)F)C(F)(F)F)c1)(C(F)(F)F)C(F)(F)F` was 11.3%; that for `CCCCCCCCCCCCCCCCSC(=NCC)NCC` was 64.4%.
Take `Cc1ccccc1NC(=O)Cc1csc2[n+]1C(=O)/C(=C/c1ccc([N+](=O)[O-])cc1)S2`: the growth was 88.9%.
With `CN(C)CCN(C)CC(C)(C)C(=O)/C=C/c1ccc(Cl)c(Cl)c1`, the growth was -96% [100 µM] (active).
Take `CC(=O)C1Cc2ccccc2C1=O` (stereo not drawn): the growth is 91.3%.
Turning to `Oc1c(Cl)cc(Cl)cc1C=NCC1CCC(CN=Cc2cc(Cl)cc(Cl)c2O)CC1` (stereo not drawn), the growth was 90.4%.
For the compound `Clc1ccc(-n2ncc3c(NCCCN4CCOCC4)ncnc32)cc1`, the growth was 101%.
Still for that read-out and setting: with `O=C1CSC(=S)N1Cc1cccnc1` the figure was 51.7%; with `CCN(CC)CCNC(Cc1ccccc1)c1ccc(OCc2ccccc2)cc1` (stereo not drawn), 76.8%; with `O=Nc1ccc2ccccc2c1O`, 100%.
`CCOC(=O)/C(=C\c1ccc2ccccc2c1)P(=O)(OCC)OCC`: the growth was 39.8%.
For the compound `Cc1ccc2cccc(OC(=O)Nc3cccc(C(F)(F)F)c3)c2n1`, the growth was 108%.
The same measure, in the same setting: the value for `N#CC(I)CS(=O)(=O)c1ccccc1` (stereo not drawn) was 97%; that for `CC(C)(C)c1ccc(CCO)cc1` was 86.1%.
Take `CCCOS(=O)(=O)c1ccccc1`: the growth is 129%.
As to `CCC(C)(O)Cc1ccc(Cl)cc1` (stereo not drawn), the growth was 98.5%.
Still for that read-out and setting: the value for `CN(C)c1ccc(C(C#N)(c2ccccc2)c2ccc(N(C)C)cc2)cc1` was 72.9%.
As for `O=[N+]([O-])CC(O)c1ccccc1` (stereo not drawn), the growth is 112%.
For the compound `CCOC(=O)C1=NN(c2ccccc2)C(=O)/C1=C\N1C(=O)/C(=C/c2cccc(O)c2)SC1=S`, the growth was 97%.
In the case of `O=C(CCl)N1c2ccccc2Sc2c1ccc1ccccc21`, the growth was 36.9%.
The same measure, in the same setting: the value for `CCc1oc2ccccc2c1C(=O)c1cc(Br)c(O)c(Br)c1` was 35.4%.
The same measure, in the same setting: the value for `Cc1cc(C)c([I+]c2c(C)cc(C)cc2C)c(C)c1` was -86.4% (active).
Same read-out and setting: the value for `CC1(C)N=c2cc3c(cc2N1c1ccc(Cl)cc1)=Nc1ccccc1N3c1ccc(Cl)cc1` was 44%; that for `O=C(Nc1ccc(Cl)c(Cl)c1)Nc1ccccc1O` was 105%.
Turning to `O=C1/C(=C/c2ccccc2)CCC/C1=C\c1ccccc1`, the growth was 80.5%.
On the same count and under the same terms, the value for `CN=C(N)N/N=C(\C)c1ccc2c(c1)Cc1ccccc1-2` was -6.1% (active); that for `CCCCCCCCc1cc(Cl)c(O)c(Cl)c1` was 116%; that for `CC1(O)CCCCCC1` was 96.1%.
Still for that read-out and setting: with `CCN1/C(=C/C(C)=C/c2sc3ccc4ccccc4c3[n+]2CC)Sc2ccc3ccccc3c21` the figure was -93.3% (active).
With `CC(O)C(O)C(O)C(O)C(O)C(=O)NNc1ccccc1` (stereo not drawn), the growth was 105%.
On the same count and under the same terms, the value for `Cc1nn(CCO)c(C)c1N=[N+]([O-])c1c(C)nn(CCO)c1C` was 50.5%; that for `CCCCN(CCCC)CCCCCCCCCCO` was 102%.
For `C/C(=N\NC(=S)N1CC2CCC(CC2)C1)c1ccccn1`, the growth is 30.4%.
